A number with no mark means an inactive call. Inconclusive results are not listed. The source made the active and inactive calls. Unless noted, calls come from the whole dose curve; as a rule, active = well fitted curve in the direction sought with a large enough effect in the repeat runs; inconclusive = weak or mixed curves; inactive = no such curve, though single readings can be large; an effect the other way counts as inactive or inconclusive.

The target in test [1] is Androgen receptor (Homo sapiens) (UniProt P10275). The test can be described thus: qHTS assay to identify small molecule antagonists of the androgen receptor (AR) signaling pathway using the MDA cell line in the presence of 0.5 nM R1881 (AID 1259243). Note: nearly all actives have a fitted effect of over 50% in size. Note: potency is the fitted concentration of half-maximal effect. An outline of the steps:
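Reporter cells cultured without CO2 receive test chemicals, then 0.5 nM R1881 final; after 16 hr at 37C, ONE-Glo is added and light output recorded.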
Background: In qHTS, concentration-response curves come from the screen itself.

Test [2] is described as follows: qHTS assay to identify small molecule phospholipidosis (PLD) inducers (AID 1259344; active = well fitted curve in the direction sought with a large enough effect; an effect the other way counts as inactive or inconclusive). A digest of the protocol:
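HepG2 cells, 900/well, treated with compound plus LipidTOX Red for 24 h at 37 C; amiodarone positive and DMSO negative controls. Fixed with paraformaldehyde/Hoechst, then high-content imaging scored LipidTOX pit count and integrated intensity per well and per cell.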

Test [3] can be described thus: qHTS assay to identify small molecule HDAC inhibitors (AID 1259364). Note: potency is the fitted concentration of half-maximal effect.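 Note: wild-type HCT-116 cells with endogenous class I/II HDAC activity; nearly all actives have a fitted effect of over 45% in size.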 A digest of the protocol:
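Read-out: luminescence of HDAC-Glo I/II reagent, 30 min RT, reflecting class I/II deacetylase activity in whole HCT-116 cells pre-exposed 2 h to DMSO-dissolved compounds.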

Test [4] is described as follows: qHTS assay to identify small molecule HDAC inhibitors - cell viability counter screen (AID 1259365). Note: nearly all actives have a fitted effect of over 50% in size. Note: potency is the fitted concentration of half-maximal effect. A digest of the protocol:
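Wild-type HCT-116 cells were seeded at 1,500 per well, incubated overnight at 37 C, then exposed to compounds in DMSO for 2hr. Viability was read by CellTiter-Glo luminescence after 30min at room temperature.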

Test [5] is described as follows: qHTS assay to identify small molecule agonists of the sonic hedgehog signaling (Shh) pathway - cell viability counter screen (AID 1259366). Note: nearly all actives have a fitted effect of over 50% in size. Note: potency is the fitted concentration of half-maximal effect. An outline of the steps:
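NIH/3T3-derived 3T3 Gli1-Luc cells (stable Gli1-responsive firefly luciferase reporter) were seeded, rested 4 hr at 37 C/5% CO2, then exposed to compounds in DMSO for 24 hr; viability was read by CellTiter-Fluor fluorescence in the same wells.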

Test [6] in a line: qHTS assay to identify small molecule antagonists of the sonic hedgehog signaling (Shh) pathway - cell viability counter screen (AID 1259367). Note: nearly all actives have a fitted effect of over 55% in size. Note: potency is the fitted concentration of half-maximal effect. An outline of the steps:
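NIH/3T3-derived Gli1-Luc reporter cells, 2,000/well, plated 4 hr before compound addition, then stimulated with conditioned medium for 24 hr at 37C. Viability measured in the same wells by CellTiter-Fluor fluorescence, reagent added at 23 hr for 1 hr.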

Test [7] can be described thus: qHTS assay to identify small molecule agonists of the sonic hedgehog signaling (Shh) pathway (AID 1259368; calls by dose curve; note: series mostly up to about 92 µM; nearly all actives have a fitted effect of over 15% in size). An outline of the steps:
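A Gli1 transcriptional response element controlled firefly luciferase in 3T3Gli1-Luc cells. Compounds and a positive control were added 4 hr after plating, and cells were incubated a further 24 hr at 37 C before luminescence detection.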

Test [8] can be described thus: qHTS assay to identify small molecule antagonists of the sonic hedgehog signaling (Shh) pathway (AID 1259369; calls by dose curve; note: nearly all actives have a fitted effect of over 45% in size; note: potency is the fitted concentration of half-maximal effect). An outline of the steps:
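For antagonist detection, the reporter line received test compounds together with conditioned medium, incubated 24hr at 37 C, 5% CO2, then luminescence was recorded following 30min room-temperature luciferase reagent incubation.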

Test [9] concerns the target Estrogen receptor beta (Homo sapiens) (UniProt Q92731). The test can be described thus: qHTS assay to identify small molecule agonists of the estrogen receptor beta (ER-beta) signaling pathway (AID 1259377; active = well fitted activation curve with a large enough effect in the signal ratio in the repeat runs, not every such curve was filed as active; the % refers to the signal ratio). An outline of the steps:
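ER-beta-UAS-bla HEK293T (GripTite) cells carrying a UAS-driven beta-lactamase reporter, in medium with 2% charcoal-stripped FBS, were exposed to compounds for 16 hr at 37C; LiveBLAzer B/G FRET substrate was then added and fluorescence read after 2 hours at room temperature.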

Test [10] deals with Androgen receptor (Homo sapiens) (UniProt P10275). The test can be described thus: qHTS assay to identify small molecule agonists of the androgen receptor (AR) signaling pathway in the presence of an antagonist (AID 1259381; calls by dose curve; note: nearly all actives have a fitted effect of over 15% in size). A digest of the protocol: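 Test compounds at 15 concentrations were incubated for 16hr with MDA-kb2 reporter cells in presence of 3.0uM nilutamide (final). Signal: ONE-Glo luciferase luminescence.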
Androgen receptor (Homo sapiens), sequence (P10275 whole entry, looked up): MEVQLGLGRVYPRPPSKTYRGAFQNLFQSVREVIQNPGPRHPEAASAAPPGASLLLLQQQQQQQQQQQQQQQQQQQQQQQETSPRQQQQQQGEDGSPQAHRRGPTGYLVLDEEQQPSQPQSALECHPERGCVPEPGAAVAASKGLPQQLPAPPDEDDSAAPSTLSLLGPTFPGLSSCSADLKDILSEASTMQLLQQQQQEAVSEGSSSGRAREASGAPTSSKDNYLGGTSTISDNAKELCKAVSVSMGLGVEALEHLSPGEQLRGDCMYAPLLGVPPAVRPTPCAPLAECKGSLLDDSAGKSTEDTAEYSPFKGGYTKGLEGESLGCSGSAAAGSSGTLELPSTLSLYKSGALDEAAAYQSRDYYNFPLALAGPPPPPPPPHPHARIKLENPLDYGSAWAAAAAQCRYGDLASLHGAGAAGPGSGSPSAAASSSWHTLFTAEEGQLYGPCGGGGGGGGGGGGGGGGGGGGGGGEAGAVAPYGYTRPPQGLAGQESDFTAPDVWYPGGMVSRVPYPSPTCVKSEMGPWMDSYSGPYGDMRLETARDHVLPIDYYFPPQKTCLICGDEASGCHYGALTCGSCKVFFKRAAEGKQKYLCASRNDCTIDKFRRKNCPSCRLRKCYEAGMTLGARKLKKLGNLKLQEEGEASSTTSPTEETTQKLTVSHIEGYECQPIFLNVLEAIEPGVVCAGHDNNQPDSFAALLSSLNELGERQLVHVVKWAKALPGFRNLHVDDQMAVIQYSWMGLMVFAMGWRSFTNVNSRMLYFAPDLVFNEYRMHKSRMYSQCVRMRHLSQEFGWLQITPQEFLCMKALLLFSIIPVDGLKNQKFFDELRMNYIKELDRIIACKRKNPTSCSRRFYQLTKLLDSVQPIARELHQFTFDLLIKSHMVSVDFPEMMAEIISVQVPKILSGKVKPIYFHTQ

Test [11] is described as follows: qHTS assay to identify small molecule antagonists of the estrogen receptor beta (ER-beta) signaling pathway - cell viability counter screen (AID 1259382). Note: nearly all actives have a fitted effect of over 55% in size. Note: potency is the fitted concentration of half-maximal effect. An outline of the steps: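 In this multiplexed counter screen, cells were seeded at 2,000 per well in medium with 2% charcoal-stripped FBS and incubated 6 hr before compound and 1nM final E2 were added. Sixteen hours later, ATP-based luminescence reported viability.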

The target of test [12] is Estrogen receptor (Homo sapiens) (UniProt P03372). The test can be described thus: qHTS assay to identify small molecule agonists of the estrogen receptor alpha (ER-alpha) signaling pathway in the presence of an antagonist (AID 1259383; calls by dose curve; note: nearly all actives have a fitted effect of over 15% in size; note: potency is the fitted concentration of half-maximal effect; for activation: top concentration of the series differs between compounds). A digest of the protocol: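 Stably transfected VM7Luc4E2 reporter cells, kept 5 days in charcoal-stripped serum, received ICI-182,780 at 10.0nM final before compound addition. Following 22hr incubation at 37C and 5% CO2, luciferase signal was read by luminescence.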
Estrogen receptor (Homo sapiens), sequence (P03372 whole entry, looked up): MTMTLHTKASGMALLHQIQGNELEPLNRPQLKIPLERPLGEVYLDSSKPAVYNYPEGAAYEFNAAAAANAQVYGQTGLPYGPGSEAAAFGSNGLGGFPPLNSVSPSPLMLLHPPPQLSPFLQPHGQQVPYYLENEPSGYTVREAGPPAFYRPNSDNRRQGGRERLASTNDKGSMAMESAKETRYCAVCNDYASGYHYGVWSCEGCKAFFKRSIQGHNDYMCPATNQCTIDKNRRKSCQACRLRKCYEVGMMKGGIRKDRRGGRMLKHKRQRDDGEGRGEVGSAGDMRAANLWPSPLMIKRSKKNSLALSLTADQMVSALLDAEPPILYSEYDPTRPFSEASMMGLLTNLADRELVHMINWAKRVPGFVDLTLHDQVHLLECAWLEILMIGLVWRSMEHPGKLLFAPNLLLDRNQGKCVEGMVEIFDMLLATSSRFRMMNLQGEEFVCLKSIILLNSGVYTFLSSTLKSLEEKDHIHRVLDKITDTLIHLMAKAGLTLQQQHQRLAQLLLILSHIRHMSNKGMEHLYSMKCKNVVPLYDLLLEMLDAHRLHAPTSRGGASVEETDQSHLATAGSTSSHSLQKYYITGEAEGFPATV

Test [13] can be described thus: qHTS assay to identify small molecule agonists of the estrogen receptor beta (ER-beta) signaling pathway - cell viability counter screen (AID 1259380). Note: nearly all actives have a fitted effect of over 30% in size. Note: potency is the fitted concentration of half-maximal effect. A digest of the protocol:
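CellTiter-Glo read, 30 min RT, same wells as bla assay; cells ER-beta-UAS-bla HEK293T; 16 hr compound, 37C; medium 2% charcoal-stripped FBS.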

Test [14] in a line: qHTS assay to identify small molecule agonists or antagonists of the thyroid stimulating hormone receptor (TSHR) signaling pathway - wild type cell line counter screen (AID 1259384; calls by dose curve). A digest of the protocol: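 Wild-type Hek293 cells, 800/well, 18 h at 37C, then compound with Ro20-1724 for 30 min RT. cAMP by HTRF (cAMP-d2/anti-cAMP cryptate), 1 h RT, fluorescence read. 15 concentrations, triplicates.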

For test [15], the target named is Thyrotropin receptor (Homo sapiens) (UniProt P16473). The test can be described thus: qHTS assay to identify small molecule antagonists of the thyroid stimulating hormone receptor (TSHR) signaling pathway (AID 1259385; calls by dose curve; note: nearly all actives have a fitted effect of over 20% in size). A digest of the protocol:
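TSHR-HEK293 cells (800/well) plated 18 h, then compounds with Ro20-1724 and TSH at 1.5 ng/mL final, 30 min at room temperature. cAMP quantified by HTRF (cAMP-d2/anti-cAMP-cryptate, 1 h); 15 concentrations in triplicate.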

Test [16] in a line: qHTS assay to identify small molecule agonists of the estrogen receptor alpha (ER-alpha) signaling pathway in the presence of an antagonist - cell viability counter screen (AID 1259386).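 Note: cells exposed to compounds for 22 h at 37 °C before the viability read; nearly all actives have a fitted effect of over 30% in size.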 Note: potency is the fitted concentration of half-maximal effect. An outline of the steps:
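Viability counter screen using VM7Luc4E2 (full-length ER-alpha, four ERE-luciferase). The cells were treated with compounds alongside ICI-182,780 10.0nM for 22hr, and live-cell protease fluorescence was quantified with CellTiter-Fluor.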

For test [17], the target named is Progesterone receptor (Homo sapiens) (UniProt P06401). The test can be described thus: qHTS assay to identify small molecule agonists of the progesterone receptor (PR) signaling pathway (AID 1346784; calls by dose curve; note: nearly all actives have a fitted effect of over 30% in size). A digest of the protocol: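 PR-UAS-bla HEK 293T cells carrying a UAS-driven beta-lactamase reporter were seeded in medium with 2% charcoal-stripped FBS, preincubated 6 hr at 37C, then exposed to compounds in DMSO for 16 hr; agonism was read by LiveBLAzer B/G FRET fluorescence.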
Progesterone receptor (Homo sapiens), sequence (P06401 whole entry, looked up): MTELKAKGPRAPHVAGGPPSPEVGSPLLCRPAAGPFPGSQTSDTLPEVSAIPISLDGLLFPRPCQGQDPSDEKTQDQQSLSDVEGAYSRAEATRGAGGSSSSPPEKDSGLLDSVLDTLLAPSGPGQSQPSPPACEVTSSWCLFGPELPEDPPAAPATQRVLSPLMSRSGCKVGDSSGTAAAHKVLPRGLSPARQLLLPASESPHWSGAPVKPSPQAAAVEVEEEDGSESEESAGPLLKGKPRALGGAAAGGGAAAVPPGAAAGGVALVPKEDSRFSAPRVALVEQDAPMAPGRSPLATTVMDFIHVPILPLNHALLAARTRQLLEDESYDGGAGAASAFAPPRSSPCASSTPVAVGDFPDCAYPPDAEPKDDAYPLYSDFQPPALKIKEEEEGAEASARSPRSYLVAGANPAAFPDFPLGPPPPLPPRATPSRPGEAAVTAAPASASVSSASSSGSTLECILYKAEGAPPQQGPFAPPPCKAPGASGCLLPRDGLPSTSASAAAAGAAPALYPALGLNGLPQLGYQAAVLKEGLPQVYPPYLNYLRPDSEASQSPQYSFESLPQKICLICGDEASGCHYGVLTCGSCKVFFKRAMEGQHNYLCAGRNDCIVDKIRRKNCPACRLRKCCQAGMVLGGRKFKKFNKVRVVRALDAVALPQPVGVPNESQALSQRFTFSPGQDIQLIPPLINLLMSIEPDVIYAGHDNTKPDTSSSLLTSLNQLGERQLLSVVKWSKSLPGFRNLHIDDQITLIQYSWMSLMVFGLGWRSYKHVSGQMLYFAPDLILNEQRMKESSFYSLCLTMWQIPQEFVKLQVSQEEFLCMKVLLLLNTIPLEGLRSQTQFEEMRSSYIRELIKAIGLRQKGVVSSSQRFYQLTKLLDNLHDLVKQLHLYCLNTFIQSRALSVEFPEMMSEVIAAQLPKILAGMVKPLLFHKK

Test [18] concerns the target Estrogen receptor (Homo sapiens) (UniProt P03372). The test can be described thus: qHTS assay to identify small molecule antagonists of the estrogen receptor alpha (ER-alpha) signaling pathway using the BG1 cell line in the presence of 0.1 nM 17-beta-estradiol (AID 1259244). Note: potency is the fitted concentration of half-maximal effect; nearly all actives have a fitted effect of over 50% in size. A digest of the protocol:
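Estradiol at 0.1 nM (final) stimulates the endogenous ER-alpha of VM7Luc4E2 cells carrying an ERE-driven luciferase; compounds are co-incubated 22 h at 37C and luciferase output quantified by luminescence.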

Test [19] in a line: qHTS assay to identify small molecule agonists of the androgen receptor (AR) signaling pathway in the presence of an antagonist - cell viability counter screen (AID 1259379). Note: potency is the fitted concentration of half-maximal effect; nearly all actives have a fitted effect of over 25% in size. An outline of the steps:
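Seed MDA-kb2 at 3,000 cells/well; incubate 5 hr, 37C, 0% CO2. Add nilutamide to 3.0uM final, then pin compounds at 15 concentrations. Incubate 16 hr. Add CellTiter-Fluor at 15 hr, read fluorescence after 1 hr.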

Thyrotropin receptor (Homo sapiens), sequence (P16473 whole entry, looked up): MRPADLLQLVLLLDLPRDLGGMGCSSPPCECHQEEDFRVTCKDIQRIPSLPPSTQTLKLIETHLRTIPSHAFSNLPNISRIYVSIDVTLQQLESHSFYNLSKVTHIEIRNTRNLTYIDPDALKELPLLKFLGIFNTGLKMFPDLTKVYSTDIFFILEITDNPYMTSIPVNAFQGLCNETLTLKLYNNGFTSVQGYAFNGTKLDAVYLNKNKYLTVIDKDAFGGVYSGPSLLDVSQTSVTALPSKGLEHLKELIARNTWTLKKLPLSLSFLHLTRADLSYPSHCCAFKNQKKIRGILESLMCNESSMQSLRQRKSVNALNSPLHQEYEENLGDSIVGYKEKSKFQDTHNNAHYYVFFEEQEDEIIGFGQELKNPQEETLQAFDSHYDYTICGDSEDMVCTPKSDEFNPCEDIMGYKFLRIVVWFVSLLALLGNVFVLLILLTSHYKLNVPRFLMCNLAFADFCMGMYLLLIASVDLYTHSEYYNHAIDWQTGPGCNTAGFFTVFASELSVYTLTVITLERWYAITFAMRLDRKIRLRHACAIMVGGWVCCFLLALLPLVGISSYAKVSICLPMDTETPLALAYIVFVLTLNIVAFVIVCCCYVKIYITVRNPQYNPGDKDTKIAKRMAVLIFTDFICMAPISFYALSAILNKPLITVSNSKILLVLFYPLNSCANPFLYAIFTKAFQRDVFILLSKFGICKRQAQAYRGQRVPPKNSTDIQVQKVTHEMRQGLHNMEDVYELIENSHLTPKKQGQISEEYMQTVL
Estrogen receptor beta (Homo sapiens), sequence (Q92731 whole entry, looked up): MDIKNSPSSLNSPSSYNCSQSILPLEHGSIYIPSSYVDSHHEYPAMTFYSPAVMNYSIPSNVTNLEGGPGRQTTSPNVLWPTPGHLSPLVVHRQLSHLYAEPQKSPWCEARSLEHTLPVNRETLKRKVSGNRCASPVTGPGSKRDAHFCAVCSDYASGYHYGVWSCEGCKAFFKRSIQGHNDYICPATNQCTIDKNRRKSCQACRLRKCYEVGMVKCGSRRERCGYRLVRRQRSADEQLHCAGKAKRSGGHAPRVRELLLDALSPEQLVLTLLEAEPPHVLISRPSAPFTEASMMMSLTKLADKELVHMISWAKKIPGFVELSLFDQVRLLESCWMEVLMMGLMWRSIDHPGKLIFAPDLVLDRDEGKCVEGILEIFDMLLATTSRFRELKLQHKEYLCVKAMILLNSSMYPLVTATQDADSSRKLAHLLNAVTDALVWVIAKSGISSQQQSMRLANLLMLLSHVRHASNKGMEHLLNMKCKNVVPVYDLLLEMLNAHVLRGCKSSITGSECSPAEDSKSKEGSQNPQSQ

On to `O=C(NOCC1CC1)c1ccc(F)c(F)c1Nc1ccc(I)cc1Cl`, for which the Potency in [1] is 8.41 µM (active); in [8], 13.3 µM (active). The Potency result in test [2], in test [3], in test [4], in test [5], in test [6] and in test [7] was “inactive” throughout. Besides, the Potency result in test [9], in [10], in [11] and in [12] was “inactive” each time.

Consider `Cc1onc(-c2c(Cl)cccc2Cl)c1C(=O)N[C@@H]1C(=O)N2[C@@H]1SC(C)(C)[C@@H]2C(=O)O`, for which the Potency entry in [1], in test [2], in test [3], in test [4], in test [5] and in [6] was “inactive” throughout. Further, the Potency result in test [7], in test [8], in [13], in [10], in [11] and in [15] was “inactive” throughout. The Potency result in test [16] and in test [17] was “inactive” in each case. Besides, the call in test [14] was inactive.

As to `CCCCCCCCCCCCCCCCCC[N+](C)(C)Cc1ccccc1`, the Potency is 17.4 µM (active) in [1]; 55 µM (active) in test [18]; 61.7 µM (active) in test [4]; 24.6 µM (active) in test [5]; 0.155 µM (active) in [8]; 55 µM (active) in [19]. The Potency in test [13] was 24.6 µM (active); in test [11], 27.6 µM (active). Further, the Potency result in [7], in [10] and in test [15] was “inactive” in each case. Moreover, in test [14], the molecule was classed as inactive.

Take `Oc1ccc(N=Nc2ccccc2)cc1`: the Potency was 31 µM (active) in [1]; 2.77 µM (active) in test [3]; 27.7 µM (active) in test [5]; 43.8 µM (active) in test [8]; 24.7 µM (active) in test [19]; 24.7 µM (active) in [12]. For the same molecule, the Potency in test [16] is 27.7 µM (active). The Potency result in test [4], in [7], in test [10], in [15] and in test [17] was “inactive” in each case. The call in test [14] was inactive.

With `N=C1C=CC(=C(c2ccc(N)cc2)c2ccc(N)cc2)C=C1`, the Potency is 3.06 µM (active) in test [1]; 7.7 µM (active) in test [18]; 24.3 µM (active) in test [4]; 21.7 µM (active) in test [5]; 19.3 µM (active) in test [6]; 12.2 µM (active) in test [8]. Besides, the values for the Potency in test [19], in test [13] and in [16] were 12.2 µM (active), 7.7 µM (active) and 24.3 µM (active), respectively. Besides, the Potency result in test [7], in test [10], in [11], in test [12] and in [17] was “inactive” each time.

Regarding `C[C@@H](NCCCc1cccc(C(F)(F)F)c1)c1cccc2ccccc12`, the Potency in test [1] is 18.8 µM (active); in test [8], 18.8 µM (active); in test [19], 29.8 µM (active); in [13] it was 21.1 µM (active); in test [11], 18.8 µM (active). In addition, the Potency result in [2], in test [3], in [4], in [7], in test [9] and in [10] was “inactive” throughout. Also, the Potency result in test [16] and in test [17] was “inactive” throughout. Moreover, the molecule was classed as inactive in [14].

For the molecule `Oc1cccc(-c2c3nc(c(-c4cccc(O)c4)c4ccc([nH]4)c(-c4cccc(O)c4)c4nc(c(-c5cccc(O)c5)c5ccc2[nH]5)CC4)C=C3)c1`, the Potency is 29.8 µM (active) in test [1]; 13.3 µM (active) in test [5]; 13.3 µM (active) in [6]; 16.8 µM (active) in [8]; 8.41 µM (active) in test [19]; 8.41 µM (active) in test [13]. Moreover, the values for the Potency in [11] and in test [16] were 21.1 µM (active) and 10.6 µM (active), respectively. Moreover, the Potency entry in [2], in [7], in test [10] and in [12] was “inactive” each time. Moreover, the call in test [14] was inactive.

For the origin of these results see PubChem BioAssay (Tox21).
